Source: PubChem BioAssay (NCATS)
Where “and” joins values, the source holds several entries; their conditions need not be identical. Equal entries are not always repeated. Inconclusive results are not listed. Where a call stands in place of a potency, no number is given. Values without a mark were called inactive. Calls of active or inactive are those of the source. Calls follow the shape of the dose curve; as a rule, active = well fitted cell-killing curve with a large enough effect; inconclusive = small, poorly fitted or top-dose-only effect, or effect the other way; inactive = no such curve, though single readings can be large or run the other way.

Experiments:
[1] = Viability qHTS for spleen associated tyrosine kinase inhibitor (SYKi) naive MV4-11 cells (AID 1963823); conditions: MV4-11 AML viability, CellTiter-Glo luminescence, 72 h; series mostly up to 45 µM; also: nearly all actives have a fitted effect of over 40% in size
Procedure, shortened: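 In this viability screen, compounds acted on SYK inhibitor naive MV4-11 cells for three days (72 hr, 37 C). Remaining viable cells were measured by CellTiter-Glo luminescence following a 10 min room-temperature development.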

[2] = Viability qHTS for spleen associated tyrosine kinase inhibitor (SYKi) drug resistant MV4-11 cells (AID 1963824); conditions: SYKi-resistant MV4-11 viability, CellTiter-Glo, 72 h; series mostly up to 45 µM; also: nearly all actives have a fitted effect of over 35% in size
Procedure, shortened: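 SYK-inhibitor-resistant MV4-11 AML cells were seeded at 500 per well onto compound and cultured 72 hours (37 °C, 5% CO2). CellTiter-Glo was then added, and after 10 min at room temperature, luminescence gave viability.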
Potency is read from the fitted curve at half-maximal effect.

SMILES	Potency [1]	Potency [2]	viability (% of control) [1]	viability, % of control [2]
OC[C@H]1O[C@@H](OCCc2ccccc2)[C@H](O)[C@@H](O)[C@@H]1O	inactive	inactive	–	–
O=C(CC12CC3CC(CC(C3)C1)C2)Nc1cccc2nc(NCCNCCO)ccc12	18.6 µM (active)	16.4 µM (active)	–	–
CC(OC1OCCN(Cc2n[nH]c(=O)[nH]2)C1c1ccc(F)cc1)c1cc(C(F)(F)F)cc(C(F)(F)F)c1 (configuration not stated)	9.2 µM (active)	5.8 µM (active)	–	–
CCC1CC2C(C)=CC3CCCCC3C2(C)C2(OC(=O)C(C)(O)OC2=O)O1 (configuration not stated)	12.8 µM (active)	10.1 µM (active)	–	–
CC(C)c1cc(C(=O)N2CC[C@H](NC(=O)C3CC3)C2)n[nH]1	inactive	inactive	–	–
C[C@@H]1O[C@@H](O[C@H]2[C@H](O[C@H]3[C@H](O[C@H]4CC[C@@]5(C)C(CC[C@]6(C)C5CC=C5[C@@H]7CC(C)(C)CC[C@]7(C(=O)O[C@@H]7O[C@H](CO)[C@@H](O[C@@H]8O[C@@H](C)[C@H](O)[C@@H](O)[C@H]8O)[C@H](O)[C@H]7O)CC[C@]56C)C4(C)C)OC[C@H](O)[C@@H]3O)O[C@H](CO)[C@@H](O)[C@@H]2O)[C@H](O)[C@H](O)[C@H]1O (some centres not stated)	–	–	3.73% [at 9.25 µM]	2.33% [at 9.25 µM]
C=C1CC23CC1(O)CCC2C1=CC2OC(=O)C(C)(C2O)C1C3C(=O)O (configuration not stated)	inactive	inactive	–	–
O=C(O)c1ccnc2cc(-c3nc4ccccc4n3CCN3CCCCC3)sc12	inactive	inactive	–	–
COc1cc(-c2ncn(/C=C\C(=O)OC(C)C)n2)cc(C(F)(F)F)c1	0.103 µM (active)	0.164 µM (active)	–	–
COc1cc(/C=C/C(=O)OC(C)(C)C(OC2OC(CO)C(O)C(O)C2O)C(=O)OCc2ccc(OC3OC(CO)C(O)C(O)C3O)cc2)ccc1O (configuration not stated)	inactive	inactive	–	–
N#Cc1ccc2ncnc(NCCc3ccccc3)c2c1	8.2 µM (active)	4.11 µM (active)	–	–
C[S+](CC[C@H](N)C(=O)[O-])C[C@H]1O[C@@H](n2cnc3c(N)ncnc32)[C@H](O)[C@@H]1O (some centres not stated)	inactive	inactive	–	–
O=C(O)c1ccc(O)c2ncc(N3CCCN(CCc4cccc5ccccc45)CC3)cc12	18.4 µM (active)	10.3 µM (active)	–	–
COC(=O)C[C@@H]1C(C(=O)O)=CO[C@@H](O[C@@H]2O[C@H](CO)[C@@H](O)[C@H](O)[C@H]2O)/C1=C\COC(=O)/C=C\c1ccccc1	inactive	inactive	–	–
CC1(C(=O)O)CCCC2(C)C1CCC13CC(CCC21)C1(CO)OC31 (configuration not stated)	inactive	inactive	–	–
C[N+]1(C)[C@@H]2CC[C@H]1CC(OC(=O)C(O)c1ccccc1)C2 (some centres not stated)	inactive	inactive	–	–
COC(=O)[C@]1(C)CCC[C@@]2(C)[C@@H]3CC[C@@H]4C[C@@]3(CC[C@@H]21)C[C@H]4C(=O)O	inactive	inactive	–	–
COc1ccc2c(c1)C=C1Cn3c-2c(C2CCCCC2)c2ccc(cc23)C(=O)NS(=O)(=O)N(C)CCOCCN(C)C1=O	16.4 µM (active)	18.4 µM (active)	–	–
CS(=O)(=O)NCC1CCC(Nc2nc3c(s2)CCSc2ccccc2-3)CC1 (configuration not stated)	2.31 µM (active)	4.61 µM (active)	–	–

SMILES	Potency [1]	Potency [2]	viability (% of control) [1]	viability, % of control [2]
O=C(NN1CCCCC1)c1nn(-c2ccc(Cl)cc2Cl)c(-c2ccc(C#Cc3ccc(C(F)(F)F)cc3)s2)c1CNS(=O)(=O)N1CCCC1	inactive	inactive	–	–
COc1cc(CCCO)ccc1O[C@@H]1O[C@H](CO)[C@@H](O)[C@H](O)[C@H]1O	inactive	inactive	–	–
O=C(/C=C/c1ccccc1O)O[C@@H]1O[C@H](CO)[C@@H](O)[C@H](O)[C@H]1O	inactive	inactive	–	–
C=C1C2(C)CC3C4(C)OC(C5OC56C4=CC(=O)OC6(C)C)C3(C)C13C(=O)OC(C)C3(O)C2=O (configuration not stated)	inactive	inactive	–	–
C=C1CCC2(C(=O)OC3OC(CO)C(O)C(O)C3O)CCC3(C)C(=CCC4C5(C)CCC(OC6OC(CO)C(OC7OC(C)C(O)C(O)C7O)C(OC7OCC(O)C(O)C7O)C6O)C(C)(C)C5CCC43C)C2C1 (configuration not stated)	–	–	89.9% [at 9.25 µM]	105% [at 9.25 µM]
COc1ccnc2[nH]cc(C(=O)C(=O)N3CCN(C(=O)c4ccccc4)CC3C)c12 (configuration not stated)	inactive	inactive	–	–
CC1=C(C)C(=O)C(CCCCC#CCCCC#CCO)=C(C)C1=O	11.9 µM (active)	13.3 µM (active)	–	–
CC(=O)O[C@H]1CC[C@@]2(CI)C(=CC[C@@H]3[C@@H]2CC[C@]2(C)[C@@H]([C@H](C)CCCC(C)C)CC[C@@H]32)C1	–	–	88.4% [at 9.25 µM]	83% [at 9.25 µM]
CONC(=O)c1ccccc1Nc1cc(Nc2cc(C)nn2C(C)C)ncc1Cl	6.61 µM (active)	13.2 µM (active)	–	–
CC(/C=C/C1=CC2=CC(=O)C(C)(O)C(O)C2=CO1)=C\C(C)CCO (configuration not stated)	inactive	inactive	–	–
CC(=O)O[C@]1(C(C)=O)CC[C@H]2[C@@H]3CCC4=CC(=O)CCC4=C3[C@@H](c3ccc(N(C)C)cc3)C[C@@]21C	25.9 µM (active)	20.6 µM (active)	–	–
O=C(NCCO)c1cc(C(=O)NCCO)cc(C(=O)NCCO)c1	inactive	inactive	–	–
O=C(C[C@@H]1C(C(=O)O)=CO[C@@H](O[C@@H]2O[C@H](CO)[C@@H](O)[C@H](O)[C@H]2O)/C1=C\CO)OCCc1ccc(O)cc1	inactive	inactive	–	–
C=C1CCC2C(OC(=O)C2(O)COC(C)=O)C2C(=C)C(O)CC12 (configuration not stated)	inactive	inactive	–	–
CC(C)c1cc(C(=O)N2CC[C@@H](NC(=O)C3CC3)C2)n[nH]1	inactive	inactive	–	–
CCC(C)C1NC(=O)C(Cc2ccccc2)NC(=O)C(CCCCCC(=O)C(O)CO)NC(=O)C2CCCCN2C1=O (configuration not stated)	2.43 µM (active)	1.93 µM (active)	–	–
O=C(O)CCc1cc2ccoc2cc1O[C@@H]1O[C@H](CO[C@@H]2OC[C@](O)(CO)[C@H]2O)[C@@H](O)[C@H](O)[C@H]1O	inactive	inactive	–	–
O=C(Nc1cc(-c2ccccc2)nn1-c1ccccc1)c1ccc([N+](=O)[O-])cc1	inactive	18.4 µM (active)	–	–
O=C(C(c1ccccc1)c1ccccc1)N1CCN(CC(O)COc2cccc3ncccc23)CC1 (configuration not stated)	20.9 µM (active)	10.3 µM (active) and 11.8 µM (active)	–	–

SMILES	Potency [1]	Potency [2]	viability (% of control) [1]	viability, % of control [2]
COc1ccc(NS(=O)(=O)c2ccc(N)cc2)nn1	inactive	inactive	–	–
C[C@@H]1O[C@@H](O[C@H]2[C@H](O[C@H]3[C@H](O[C@H]4CC[C@@]5(CO)C(CC[C@]6(C)C5CC=C5C7CC(C)(C)C[C@@H](O)[C@]7(C)CC[C@]56C)C4(C)C)O[C@H](C(=O)O)[C@@H](O)[C@@H]3O)OC[C@@H](O)[C@@H]2O)[C@H](O)[C@H](O)[C@H]1O (some centres not stated)	–	–	63.5% [at 9.25 µM]	70% [at 9.25 µM]
COc1ccc(/C=C/C(=O)O[C@@H]2[C@@H](O)[C@@H](O)[C@H](O[C@@H]3C=C(CO)[C@H]4[C@H](O[C@@H]5O[C@H](CO)[C@@H](O)[C@H](O)[C@H]5O)OC=C[C@H]43)O[C@H]2C)cc1O	inactive	inactive	–	–
CC(C)CCNC(=O)c1ccc2c(c1)nc(Nc1n[nH]c3ccc(-c4ccccc4OC(F)(F)F)cc13)n2C1CCC(O)CC1 (configuration not stated)	16.4 µM (active)	16.4 µM (active)	–	–
C=C1C(=O)OC2/C=C(\COC(C)=O)CC/C=C(\C=O)CC(OC(=O)C(C)CC)C12 (configuration not stated)	1.59 µM (active)	1.12 µM (active)	–	–
NC(=O)C1=C(O)[C@@]2(O)C(=O)C3=C(O)c4c(O)cccc4C[C@H]3C[C@H]2CC1=O	3.32 µM (active)	2.63 µM (active)	–	–
CN(CC(=O)N(Cc1ccc(C2CCCCC2)cc1)c1ccc(C(=O)O)cc1)S(=O)(=O)c1c(F)c(F)c(F)c(F)c1F	1.84 µM (active)	1.03 µM (active)	–	–
C=C1C(O)CC2C(C(=O)O)=COC(OC3OC(CO)C(O)C(O)C3OC(=O)/C=C\c3ccc(O)cc3)C12 (configuration not stated)	inactive	inactive	–	–
Cc1c(C(=O)O)c(O)cc2c1C(=O)c1c(O)c([C@@H]3O[C@H](CO)[C@@H](O)[C@H](O)[C@H]3O)c(O)c(O)c1C2=O	inactive	inactive	–	–
C/C=C(/COC(=O)/C(C)=C/C)C(=O)OC(CC)c1ccc(OC)c(OC)c1 (configuration not stated)	inactive	inactive	–	–
OC[C@H]1O[C@@H](O[C@H]2[C@H](O)[C@@H](CO)O[C@@H](OCc3ccccc3)[C@@H]2O[C@@H]2OC[C@](O)(CO)[C@H]2O)[C@H](O)[C@@H](O)[C@@H]1O	inactive	inactive	–	–
O=C(OC1CN2CCC1CC2)N1CCc2ccccc2C1c1ccccc1 (configuration not stated)	18.4 µM (active)	18.4 µM (active)	–	–
C=C1C(=O)O[C@H]2/C=C(/C)[C@@H](OC(C)=O)C/C=C(\C)C[C@@H](OC(=O)/C(=C/C)COC(=O)/C(=C/C)CO)[C@@H]12	1.78 µM (active)	1.59 µM (active)	–	–
N#Cc1c(Oc2ccc(F)c(NC(=O)Cc3cccc(C(F)(F)F)c3)c2)ccc2nc(NC(=O)C3CC3)sc12	1.46 µM (active)	1.64 µM (active)	–	–
COc1cc(Nc2nc3c(s2)CCCC3c2ccc(F)cc2)ccc1-n1cnc(C)c1 (configuration not stated)	3.66 µM (active)	4.61 µM (active)	–	–
COC(=O)CCc1cc2ccoc2c(OC)c1O[C@@H]1O[C@H](CO)[C@@H](O)[C@H](O)[C@H]1O	inactive	inactive	–	–
C=C1[C@H](OC(C)=O)[C@H]2[C@@H](OC(=O)c3ccccc3)[C@@H](C)C[C@]2(O)[C@@H](OC(C)=O)[C@H](C)/C=C/C(C)(C)C(=O)[C@H](OC(C)=O)[C@H]1OC(C)=O	inactive	inactive	–	–
CCOC(=O)C1=Cc2ccc(C(F)(F)C(F)(F)F)cc2N=C(N)C1	20.6 µM (active)	20.6 µM (active)	–	–
